The source of these data is PubChem BioAssay (NCATS).

Where “and” joins values, the source holds several entries; their conditions need not be identical. Equal entries are not always repeated. Results filed as inconclusive are left out. Calls of active or inactive are those of the source. Unless noted, calls come from the whole dose curve; as a rule, active = well fitted curve in either direction with a large enough effect (not every such curve was filed as active); inconclusive = small, poorly fitted or top-dose-only effect, or another doubt; inactive = flat fitted curve, though single readings scatter.

Assay [1] addresses Mitogen-activated protein kinase 10 (Mus musculus) (UniProt Q61831). The experiment in a line: JNK3 AlphaScreen Assay (AID 530).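 Note: kinase came from lysate of stimulated human HepG2 cells; signal reports phosphorylation of biotinylated GST-cJun 1-79 at Ser73 with 10 µM ATP; % is set by controls: 0 for no effect and ±100 for the full control effect.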 Put shortly:
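Activity was read by AlphaScreen after JNK3-containing HepG2 lysate (cytokine pre-activated) phosphorylated biotinylated GST-cJun with 10 uM ATP at room temperature. Phospho-Ser73 cJun antibody with Protein-A acceptor beads provided detection.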
For orientation: In Alpha technology, singlet oxygen from a donor bead excites a nearby acceptor bead.

In assay [2] the target is Cytochrome P450 3A4 (Homo sapiens) (UniProt P08684). The experiment in a line: qHTS Assay for Inhibitors and Substrates of Cytochrome P450 3A4 (AID 884; active = well fitted curve in the direction sought with a large enough effect; an effect the other way counts as inactive or inconclusive; note: % is set by controls: 0 for no effect and ±100 for the full control effect; nearly all actives have a fitted effect of over 50% in size). The procedure, abridged: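 Luminescent readout of luciferin produced by CYP3A4 (20 nM) dealkylation of Luciferin-PPXE, 25 uM (its KM). NADPH-driven reaction ran 60 min at RT after 10 min compound preincubation; data scaled to 57 uM ketoconazole as 100% inhibition.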
A general note: qHTS replaces the single test concentration by a dilution series.

Assay [3] is described as follows: Confirmation and Secondary Assay for Modulators of Hemoglobin Beta Chain Splicing at IVS2 654 locus (AID 910; active = well fitted curve in the direction sought with a large enough effect; an effect the other way counts as inactive or inconclusive;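 note: HeLa cells stably carrying EGFP split by mutant beta-globin IVS2-654 intron; % of control where 0% means no effect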). The procedure, abridged:
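HeLa cells stably expressing EGFP interrupted by β-globin IVS2-654 intron, seeded overnight in Opti-MEM/2% FCS, then treated 2 days at 37 °C. Restored splicing read as total peak GFP intensity per well by laser scanning cytometry (488 nm excitation, 500–520 nm emission); 500 nM antisense PNA as control.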

The nature of assay [4]: Confirmation and Secondary Assay for Modulators of Hemoglobin Beta Chain Splicing at IVS2 705 locus (AID 930; active = well fitted curve in the direction sought with a large enough effect; an effect the other way counts as inactive or inconclusive;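 note: HeLa cells stably expressing the EGFP-705 splicing reporter; GFP fluorescence per well restored by corrected splicing of the IVS2-705 intron in EGFP; % of control where 0% means no effect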). Put shortly: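 Stable HeLa line with EGFP disrupted by mutant beta-globin intron 2 (705). Overnight attachment, then 2 days of compound at 37C, 5% CO2. Signal: peak GFP intensity summed over objects 5-250 µm.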
Assay [5] is described as follows: qHTS Assay for Lipid Storage Modulators (AID 1519; calls by dose curve). Conditions: Drosophila S3 cells, BODIPY lipid droplet/cell ratio, laser cytometry, cells loaded with oleic acid. Put shortly:
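Cells seeded at 5,000 per well were treated with compounds over a concentration series and loaded with oleic acid (400 uM, as added). Lipid droplet fluorescence (488 nm excitation, 500-530 nm channel) was read by laser-scanning cytometry and normalized to 20 uM Triacsin C.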

Assay [6] is described as follows: AP1 Signaling Pathway (AID 357).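 Note: ME-180 reporter cells stimulated with EGF at its EC50 level; % is set by controls: 0 for no effect and ±100 for the full control effect.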 Put shortly:
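A ratiometric CCF4 readout (405 nm excitation; 460 and 530 nm emission) quantified AP-1-driven beta-lactamase in ME-180 cells after 5 h with compound and EC50 EGF; AC50 values were derived for activators and inhibitors.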

The target in assay [7] is Cytochrome P450 1A2 (Homo sapiens) (UniProt P05177). Briefly: p450-cyp1a2 (AID 410; calls by dose curve; note: potency is the fitted concentration of half-maximal effect;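 for activity change, negative = inhibition: -100% = full effect of reference inhibitor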). Put shortly:
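Luminescent demethylation readout: Luciferin-ME (100uM, equal to Km) turned over by 20nM CYP1A2 for 60 min at room temperature after NADPH regeneration addition, following 10 min compound preincubation. Normalization used 57 uM furafylline as full inhibition.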

A short description of assay [8]: NFAT Signaling Pathway (AID 444).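 Note: carbachol stimulus at about its EC50 of 1 µM final; % is set by controls: 0 for no effect and ±100 for the full control effect.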 To be noted: Jurkat NFAT-bla M1, carbachol, beta-lactamase ratio, 5 h. Put shortly: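 Jurkat cells with NFAT-driven β-lactamase reporter and co-expressed M1 receptor, stimulated with carbachol (final 1 uM, ~EC50), compound titration, 5 h at 37 °C. CCF4 loaded 1 h at RT; 460/530 nm ratio gave %activity and AC50.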
A short description of assay [9]: Stat Signaling Pathway (AID 446).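 Note: ME-180 cervical cancer cells given 40 pM IL-6 alongside compound; SIE-controlled beta-lactamase reporter measured as 460/530 nm FRET emission ratio; % is set by controls: 0 for no effect and ±100 for the full control effect.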 Put shortly: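 Emission at 460 and 530 nm (excitation 405 nm) reports SIE-controlled beta-lactamase in ME-180 cells. Cells received compound with 40 pM IL-6 for 5 hrs at 37 C; data scaled between 300 pM IL-6 and 125 nM JAK-inhibitor controls.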
The target in assay [10] is Glucocorticoid receptor (Homo sapiens) (UniProt P04150). Briefly: GR-GFP Redistribution (AID 450;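 active = compounds whose dose series gives a full or clear partial fitted curve of increased nuclear translocation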; note: potency is the fitted concentration of half-maximal effect). Conditions: U2OS GR-GFP nuclear translocation, laser cytometry, 2 h.
For assay [11], the target named is 3',5'-cyclic-AMP phosphodiesterase 4B (Homo sapiens) (UniProt Q07343). The experiment in a line: qHTS Assay for Inhibitors of PDE-IV (AID 607; active = well fitted activation curve with a large enough effect in the main read-out, with a control signal flat, not every such curve was filed as active; note: % of control where 0% means no effect). The procedure, abridged:
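The readout is membrane depolarisation from a cAMP-sensing CNG channel, detected with a potential dye at ex 535/em 590. Cells were HEK293-derived (endogenous PDE-IV) at 1000 cells/well, titrated up to 22.9 uM final.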

For assay [12], the target named is Glucocorticoid receptor (Homo sapiens) (UniProt P04150). The experiment in a line: GR-EFC Redistribution (AID 451; calls by dose curve; note: potency is the fitted concentration of half-maximal effect). Conditions: CHO-K1 GR-EFC translocation, beta-gal luminescence, 2 h. The procedure, abridged:
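CHO-K1 cells expressing nuclear EA and GR-ED fragments of b-gal; compounds titrated up to 46 uM final, 2 h at 37 C. GR nuclear translocation read as complemented b-gal luminescence after 1 h RT detection.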

For assay [13], the target named is Luciferin 4-monooxygenase (Photinus pyralis) (UniProt P08659). Briefly: Biochemical firefly luciferase enzyme assay for NPC (AID 624030; active = well fitted curve in the direction sought with a large enough effect; an effect the other way counts as inactive or inconclusive;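 note: purified P. pyralis luciferase at 10 nM with luciferin and ATP substrate; 0% = DMSO and -100% = full luciferase inhibition by PTC124 control; nearly all actives have a fitted effect of over 70% in size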). The procedure, abridged:
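Purified P. pyralis luciferase at 10 nM in 50 mM Tris Acetate (final), luminescence read within 5 minutes of enzyme addition to compounds. Activity normalised to PTC124 versus DMSO; concentration-response curves classed by r2, magnitude and activity.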

Assay [14] in a line: S16 Schwann cell PMP22 intronic element firefly luciferase assay (AID 624032; active = well fitted curve in the direction sought with a large enough effect; an effect the other way counts as inactive or inconclusive;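 note: plate controls were DMSO for no effect and PTC124 positive control mean for full effect; nearly all actives have a fitted effect of over 30% in size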). The procedure, abridged:
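Rat S16 Schwann cells stably carrying firefly luciferase driven by a PMP22 intronic element, in 10% FBS, treated 24 h at 37 C. ONE-Glo luminescence normalized to PTC124 control and DMSO (0%); curves classed by r2, magnitude and activity.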

Assay [15] can be described thus: qHTS profiling for inhibitors of Plasmodium falciparum proliferation (AID 504749; active = well fitted curve in the direction sought with a large enough effect; an effect the other way counts as inactive or inconclusive;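 note: 0% = DMSO vehicle and full inhibition = artemisinin control; nearly all actives have a fitted effect of over 60% in size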). Conditions: P. falciparum in erythrocytes, SYBR Green DNA, 72 h, at 28.7 µM (top of the series). The procedure, abridged: (§1)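 Each compound contacts P. falciparum-infected red blood cells for 72 h at 37 C; lysis buffer (Tris, EDTA, saponin, Triton X, SYBR Green I) is added and fluorescence measured next morning; values normalized to controls.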

The subject of another assay is C2A. Described as above. Conditions: P. falciparum in erythrocytes, SYBR Green DNA, 72 h; series mostly up to 28.7 µM. Put shortly:
as §1

For another assay, the system named is CP185. The assay is described as above. Conditions: P. falciparum in erythrocytes, SYBR Green DNA, 72 h; series mostly up to 28.7 µM. Put shortly: as §1
The next assay relates to FAB9. The description is as above. To be noted: P. falciparum in erythrocytes, SYBR Green DNA, 72 h; series mostly up to 28.7 µM. Put shortly:
as §1

Assay [16] addresses Ubiquitin carboxyl-terminal hydrolase 1 (Homo sapiens) (UniProt O94782). The experiment in a line: Inhibitors of USP1/UAF1: Pilot qHTS (AID 504865; active = well fitted curve in the direction sought with a large enough effect; an effect the other way counts as inactive or inconclusive;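 note: rhodamine fluorescence freed from ubiquitin-rhodamine substrate followed over time; top concentration of the series differs between compounds; % is set by controls: 0 for no effect and ±100 for the full control effect; nearly all actives have a fitted effect of over 35% in size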). Put shortly: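 Kinetic fluorescence assay: 1nM USP1/UAF1, 15 min compound preincubation, then 150nM Ub-Rho; 480/540 nm.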
The target of assay [17] is Cytochrome P450 3A4 (Homo sapiens) (UniProt P08684). Briefly: qHTS Assay for Activators of Cytochrome P450 3A4 (AID 885; active = well fitted curve in the direction sought with a large enough effect; an effect the other way counts as inactive or inconclusive; note: potency is the fitted concentration of half-maximal effect; nearly all actives have a fitted effect of over 65% in size). Put shortly:
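Activators are scored by enhanced luminescence from CYP3A4 conversion of luciferin-PPXE (25uM, equal to KM) to luciferin, after 60 min at RT with an NADPH-regenerating system.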

Setting [18] is: measured here: cell count channel max response.
Setting [19] is: measured here: lipid channel max response.

Chain of Cytochrome P450 1A2 (Homo sapiens) (P05177 whole entry, looked up): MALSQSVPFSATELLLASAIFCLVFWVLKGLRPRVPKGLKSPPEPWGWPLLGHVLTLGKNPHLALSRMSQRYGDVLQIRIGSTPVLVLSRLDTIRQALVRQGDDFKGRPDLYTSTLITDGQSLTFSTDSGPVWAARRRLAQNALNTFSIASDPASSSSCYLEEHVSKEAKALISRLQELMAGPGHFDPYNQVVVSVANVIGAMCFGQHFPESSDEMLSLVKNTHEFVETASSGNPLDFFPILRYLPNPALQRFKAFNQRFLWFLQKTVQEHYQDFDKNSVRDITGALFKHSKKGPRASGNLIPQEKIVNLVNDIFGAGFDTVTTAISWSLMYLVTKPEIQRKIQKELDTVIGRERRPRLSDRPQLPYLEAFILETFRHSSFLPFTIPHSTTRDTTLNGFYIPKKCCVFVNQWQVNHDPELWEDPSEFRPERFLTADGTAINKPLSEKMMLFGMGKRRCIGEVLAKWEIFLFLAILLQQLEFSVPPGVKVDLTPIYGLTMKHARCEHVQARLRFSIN
Chain of Cytochrome P450 3A4 (Homo sapiens) (P08684 whole entry, looked up): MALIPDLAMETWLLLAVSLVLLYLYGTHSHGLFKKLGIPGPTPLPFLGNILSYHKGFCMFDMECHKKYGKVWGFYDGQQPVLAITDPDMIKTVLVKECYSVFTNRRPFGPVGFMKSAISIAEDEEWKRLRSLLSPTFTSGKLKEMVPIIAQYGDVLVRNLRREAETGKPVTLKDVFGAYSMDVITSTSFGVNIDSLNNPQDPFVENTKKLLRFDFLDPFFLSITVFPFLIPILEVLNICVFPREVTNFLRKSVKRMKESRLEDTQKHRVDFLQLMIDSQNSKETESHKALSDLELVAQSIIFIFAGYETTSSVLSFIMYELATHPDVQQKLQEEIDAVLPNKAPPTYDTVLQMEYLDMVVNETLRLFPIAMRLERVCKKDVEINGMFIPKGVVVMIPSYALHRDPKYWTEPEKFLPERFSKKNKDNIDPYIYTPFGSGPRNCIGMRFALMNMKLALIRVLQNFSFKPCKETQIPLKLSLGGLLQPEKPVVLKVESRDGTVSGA
Chain of 3',5'-cyclic-AMP phosphodiesterase 4B (Homo sapiens) (Q07343 whole entry, looked up): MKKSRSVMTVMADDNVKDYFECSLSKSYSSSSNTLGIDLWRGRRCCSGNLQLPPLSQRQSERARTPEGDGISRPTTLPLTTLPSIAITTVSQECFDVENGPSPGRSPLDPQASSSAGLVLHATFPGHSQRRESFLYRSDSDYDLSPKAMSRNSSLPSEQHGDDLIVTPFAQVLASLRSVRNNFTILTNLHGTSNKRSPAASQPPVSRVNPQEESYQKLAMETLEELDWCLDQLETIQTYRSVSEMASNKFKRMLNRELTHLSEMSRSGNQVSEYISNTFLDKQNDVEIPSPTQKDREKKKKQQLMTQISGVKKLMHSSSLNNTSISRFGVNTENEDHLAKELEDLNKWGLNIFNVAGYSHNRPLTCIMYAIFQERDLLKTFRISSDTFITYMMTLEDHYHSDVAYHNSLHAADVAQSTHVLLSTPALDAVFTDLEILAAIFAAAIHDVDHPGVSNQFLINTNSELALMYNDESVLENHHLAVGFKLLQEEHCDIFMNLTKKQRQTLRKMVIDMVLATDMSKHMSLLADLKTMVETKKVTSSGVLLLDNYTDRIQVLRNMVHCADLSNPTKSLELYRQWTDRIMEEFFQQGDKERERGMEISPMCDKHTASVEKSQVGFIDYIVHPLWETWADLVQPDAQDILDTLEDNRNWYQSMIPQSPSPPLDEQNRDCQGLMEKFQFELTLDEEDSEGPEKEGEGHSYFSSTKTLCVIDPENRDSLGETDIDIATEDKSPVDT
Chain of Glucocorticoid receptor (Homo sapiens) (P04150 whole entry, looked up, the tested form may be a part): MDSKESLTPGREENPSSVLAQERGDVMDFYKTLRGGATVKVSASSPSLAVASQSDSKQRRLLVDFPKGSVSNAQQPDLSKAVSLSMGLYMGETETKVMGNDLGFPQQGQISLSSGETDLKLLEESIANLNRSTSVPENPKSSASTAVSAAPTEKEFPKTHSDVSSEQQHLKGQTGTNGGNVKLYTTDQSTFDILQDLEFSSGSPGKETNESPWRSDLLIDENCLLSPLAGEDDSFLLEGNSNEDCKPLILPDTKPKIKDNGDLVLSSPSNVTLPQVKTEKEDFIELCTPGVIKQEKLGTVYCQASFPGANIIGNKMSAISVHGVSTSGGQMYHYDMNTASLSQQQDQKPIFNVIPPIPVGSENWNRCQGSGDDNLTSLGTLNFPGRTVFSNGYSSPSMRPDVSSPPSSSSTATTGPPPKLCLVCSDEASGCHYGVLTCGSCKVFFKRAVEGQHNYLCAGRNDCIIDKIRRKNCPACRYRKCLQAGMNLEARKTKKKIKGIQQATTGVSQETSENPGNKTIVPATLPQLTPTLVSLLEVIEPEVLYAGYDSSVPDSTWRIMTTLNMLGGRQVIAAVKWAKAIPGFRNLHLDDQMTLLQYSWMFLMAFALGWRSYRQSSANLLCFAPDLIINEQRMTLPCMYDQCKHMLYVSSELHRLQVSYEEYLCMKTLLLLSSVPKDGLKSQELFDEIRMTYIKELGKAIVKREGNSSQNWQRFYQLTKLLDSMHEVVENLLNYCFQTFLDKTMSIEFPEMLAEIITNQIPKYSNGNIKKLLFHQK
Chain of Ubiquitin carboxyl-terminal hydrolase 1 (Homo sapiens) (O94782 whole entry, looked up): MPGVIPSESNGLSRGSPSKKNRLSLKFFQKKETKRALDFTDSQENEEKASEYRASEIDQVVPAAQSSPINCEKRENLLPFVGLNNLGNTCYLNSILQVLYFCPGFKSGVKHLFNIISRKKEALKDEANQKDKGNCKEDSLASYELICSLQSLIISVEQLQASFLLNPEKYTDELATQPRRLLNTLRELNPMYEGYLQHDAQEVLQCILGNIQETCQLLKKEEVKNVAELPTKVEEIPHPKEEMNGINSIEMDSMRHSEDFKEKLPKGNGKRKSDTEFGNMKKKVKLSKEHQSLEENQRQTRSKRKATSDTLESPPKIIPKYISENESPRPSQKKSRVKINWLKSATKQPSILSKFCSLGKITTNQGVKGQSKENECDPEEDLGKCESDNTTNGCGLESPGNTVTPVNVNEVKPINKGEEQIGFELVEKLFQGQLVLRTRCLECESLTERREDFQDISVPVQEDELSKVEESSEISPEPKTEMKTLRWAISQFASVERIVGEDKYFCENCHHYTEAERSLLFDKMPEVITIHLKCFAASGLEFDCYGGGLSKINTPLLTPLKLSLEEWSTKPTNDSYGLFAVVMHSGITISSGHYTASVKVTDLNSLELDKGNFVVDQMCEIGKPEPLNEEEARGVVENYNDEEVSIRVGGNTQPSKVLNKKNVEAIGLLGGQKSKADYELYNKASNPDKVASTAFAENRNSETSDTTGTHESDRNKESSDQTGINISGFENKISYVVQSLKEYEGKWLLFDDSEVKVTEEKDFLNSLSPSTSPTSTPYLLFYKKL
Chain of Luciferin 4-monooxygenase (Photinus pyralis) (P08659 whole entry, looked up): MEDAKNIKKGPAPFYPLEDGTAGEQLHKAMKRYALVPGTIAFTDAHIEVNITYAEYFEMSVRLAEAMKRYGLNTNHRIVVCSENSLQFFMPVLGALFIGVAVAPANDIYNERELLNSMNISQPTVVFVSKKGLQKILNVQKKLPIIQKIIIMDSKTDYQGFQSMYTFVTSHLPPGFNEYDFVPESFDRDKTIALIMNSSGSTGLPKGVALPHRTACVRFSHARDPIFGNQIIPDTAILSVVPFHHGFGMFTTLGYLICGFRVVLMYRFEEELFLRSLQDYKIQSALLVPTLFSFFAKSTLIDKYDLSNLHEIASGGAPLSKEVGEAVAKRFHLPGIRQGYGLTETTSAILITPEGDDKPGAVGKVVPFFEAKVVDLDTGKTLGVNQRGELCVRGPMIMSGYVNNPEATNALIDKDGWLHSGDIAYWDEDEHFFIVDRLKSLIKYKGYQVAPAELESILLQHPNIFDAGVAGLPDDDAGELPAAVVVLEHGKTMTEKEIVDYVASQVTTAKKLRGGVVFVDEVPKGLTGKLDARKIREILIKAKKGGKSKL

Turning to `COC(=O)NC(=S)Nc1ccccc1NC(=S)NC(=O)OC`, the call in [1] was inactive. For the same compound, the Potency entry in [2], in assay [3] and in assay [4] was “inactive” in each case. The activity change, negative = inhibition in [5] (at 57.5 µM (top of the series)) was 3.23% (inactive). The max response in [5] (setting [18]) was found to be 8.02%; in assay [5] (setting [19]) it was 10.3%.

Turning to `CS(=N)(=O)CC[C@@H](N)C(=O)O` (stereo not given in full), the call in [6], in [9] and in assay [1] was inactive. The Potency result in assay [7] and in [11] was “inactive” throughout. The values for the activity change, negative = inhibition in assay [8] (at 17.2 µM (top of the series)), in [8] (at 38 µM (top of the series)) and in assay [5] (at 25.7 µM (top of the series)) were -1.86% (inactive), 4.5% (inactive) and 0.596% (inactive), respectively. In assay [10], the Potency is > 46 µM (inactive) and > 20.6 µM (inactive). In addition, the results for the max response in [5] (setting [18]) and in assay [5] (setting [19]) were 16.1% and 16%, respectively.

For `c1cc(CN2CCC3(CCNCC3)CC2)ccn1`, the compound was called inactive in [6], in assay [9] and in assay [1]. In addition, the Potency result in [7] and in [11] was “inactive” throughout. The activity change, negative = inhibition in assay [8] (at 7.69 µM (top of the series)) is -8.56% (inactive); in assay [5] (at 57.5 µM (top of the series)), 4.55% (inactive). Further, in assay [12], the Potency is > 46 µM (inactive). The max response amounted to 10.7% in assay [5] (setting [18]) and 18.5% in assay [5] (setting [19]).

Consider `C#CCN(C)[C@@H](C)Cc1ccccc1`, for which the call in [6] and in assay [9] was inactive. Besides, the Potency in assay [7] was 25.1 µM (active) and 10 µM (active); in [10] it was > 46 µM (inactive) and > 20.6 µM (inactive); in [12], > 46 µM (inactive) and > 20.6 µM (inactive). Further, the activity change, negative = inhibition is -14.3% (inactive) in [8] (at 17.2 µM (top of the series)), -2.85% (inactive) in assay [8] (at 38 µM (top of the series)) and -2.3% (inactive) in assay [5] (at 25.7 µM (top of the series)). Also, the Potency entry (in [11]; in assay [13]; in assay [14]; in the assay on C2A; in the assay on CP185; in the assay on FAB9) was “inactive” throughout. The max response is 2.02% in assay [5] (setting [18]) and -0.249% in assay [5] (setting [19]). Moreover, the activity, negative = inhibition is -9.65% (inactive) in [15] (parasite line A) and 13.3% (inactive) in assay [15] (parasite line B).

In the case of `CN1C(=O)CCS(=O)(=O)[C@@H]1c1ccc(Cl)cc1`, the compound was called inactive in assay [6], in assay [9] and in assay [1]. The Potency result in assay [7], in [11] and in [16] was “inactive” in each case. The results for the activity change, negative = inhibition in assay [8] (at 17.2 µM (top of the series)) and in [5] (at 25.7 µM (top of the series)) were 1.85% (inactive) and -0.668% (inactive), respectively. Also, the Potency in [10] and in [12] was > 20.6 µM (inactive) throughout. Moreover, the values for the max response in [5] (setting [18]) and in assay [5] (setting [19]) were -4.45% and -4.68%, respectively.

With `CCc1cccc(CC)c1N(COC)C(=O)CCl`, the Potency entry in assay [2], in [3], in [4] and in assay [16] was “inactive” in each case. Moreover, the activity change, negative = inhibition in assay [5] (at 57.5 µM (top of the series)) is 1.98% (inactive). For the same compound, the max response in [5] (setting [18]) is -0.808%; in assay [5] (setting [19]), 0.291%.

For the compound `N#Cc1ccc(CN2CCC3(CC2)CCN(C(=O)Oc2ccccc2)CC3)cc1`, the compound was classed as inactive in assay [6] and in assay [9]. Moreover, the Potency entry in assay [7], in [11] and in assay [2] was “inactive” each time. Moreover, the Potency in [12] is > 46 µM (inactive); in assay [17], 15.8 µM (active). Also, in assay [5] (at 57.5 µM (top of the series)), the activity change, negative = inhibition is 0.91% (inactive). In addition, the max response in assay [5] (setting [18]) is -4.88%; in assay [5] (setting [19]) it was -1.78%.
